Assay results taken from the supplement of paper PMC12024424.
Counter-ions that a name gives are not always drawn.

What follows are compounds tested on Staphylococcus aureus Sa2 (MRSA, cystic fibrosis isolate) (assay: growth reduction vs untreated control (OD550); higher = stronger antibacterial activity). Conditions: 0.1 mM; 24 h.
Procedure: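 Single-dose screen of the MedChem Express Drug Repurposing Library (0.1 mM, 1% DMSO) against planktonic MRSA S. aureus Sa2 (CF isolate) in TSB in 96-well plates, 37 °C aerobic, 24 h. Assays were run in triplicate and repeated twice.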

Point of comparison: `OC(c1cc(C(F)(F)F)nc2c(C(F)(F)F)cccc12)C1CCCCN1` (stereo unspecified) [Mefloquine (hydrochloride)], growth reduction 100%. Against it:
- C=CC(=O)Nc1cc(Nc2nccc(-c3cn(C)c4ccccc34)n2)c(OC)cc1N(C)CCN(C)C [Osimertinib (dimesylate)] — the same, 100%
- COc1ccc(CN2CCN(C(c3ccc(F)cc3)c3ccc(F)cc3)CC2)c(OC)c1OC [Lomerizine dihydrochloride] — the same, 100%
- Cc1nc(Nc2ccc(F)cc2)nc(N2CCc3ccccc3C2C)c1C (stereo unspecified) [Revaprazan (hydrochloride)] — lower, 93.4%
- CCCCCCCC/C=C/CCCCCCCC(=O)OC[C@H]1O[C@@H](n2ccc(N)nc2=O)C(F)(F)[C@@H]1O [Gemcitabine (elaidate)] — the same, 100%
- Cc1cnc(NC(=O)Nc2cc(Br)c(C)cc2OC[C@@H]2CNCCO2)cn1 [Rabusertib] — the same, 100%
